From PubChem BioAssay AID1159580 (chemical genetic matrix, 2015)
Where “and” joins values, the source holds several entries; their conditions need not be identical. Equal values may be shown once. About 2,000 (36%) of roughly 5,500 compounds were called active. Roughly 18% stayed inconclusive and do not appear here. Cut-off read from the data, not from the text of the source: active = normalized growth mostly below about 0.91 (no sharp cut-off); inconclusive = no clear call, values can overlap the other calls; inactive = mostly above about 0.92. The list shows a part of the results.

Test: chemical genetic growth profiling, strain panel (AID 1159580);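 note: tested at 20 µM; growth read once vehicle control cultures reached saturation at 30 °C; 1 = growth at the plate median or of vehicle wells; lower values mean less growth of the strain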
Settings: S. cerevisiae deletion strains, growth OD

Measured: normalized growth

CCN(CC)Cc1ccc(Nc2ccnc3cc(Cl)ccc23)cc1O
inactive: locus YAL021C, strain ccr4, hits give low values 0.986 | locus YAL026C, strain drs2, hits give low values 1.03 | locus YAL030W, strain snc1, hits give low values 1 | locus YBL061C, strain skt5, hits give low values 1.03 | locus YBR009C, strain hhf1, hits give low values 0.96 | locus YBR021W, strain FUR4, hits give low values 0.995 | locus YBR023C, strain chs3, hits give low values 1.03 | locus YBR171W, strain sec66, hits give low values 1.05 | locus YBR229C, strain ROT2, hits give low values 1 | locus YBR231C, strain swc5, hits give low values 0.989 | locus YBR279W, strain paf1, hits give low values 1.01 | locus YCL011C, strain gbp2, hits give low values 1 | locus YCL016C, strain dcc1, hits give low values 1.02 | locus YCL029C, strain bik1, hits give low values 1 | locus YCL061C, strain MRC1, hits give low values 1.01 | locus YCL069W, strain vba3, hits give low values 1.02 | locus YCR088W, strain abp1, hits give low values 1.03 | locus YDL005C, strain med2, hits give low values 1.04 | locus YDL035C, strain GPR1, hits give low values 1.01 | locus YDL040C, strain nat1, hits give low values 1 | locus YDL074C, strain BRE1, hits give low values 1 | locus YDL101C, strain DUN1, hits give low values 1.01 | locus YDL185W, strain tfp1, hits give low values 0.997 | locus YDL192W, strain arf1, hits give low values 0.999 | locus YDR001C, strain nth1, hits give low values 1.03 | locus YDR069C, strain doa4, hits give low values 1.01 | locus YDR101C, strain arx1, hits give low values 0.988 | locus YDR137W, strain rgp1, hits give low values 1.07 | locus YDR150W, strain NUM1, hits give low values 1.01 | locus YDR159W, strain sac3, hits give low values 0.941 | locus YDR162C, strain NBP2, hits give low values 1.02 | locus YDR195W, strain ref2 0.971 | locus YDR297W, strain sur2, hits give low values 1.02 | locus YDR318W, strain mcm21, hits give low values 1 | locus YDR334W, strain swr1, hits give low values 1.02 | locus YDR335W, strain msn5, hits give low values 1.03 | locus YDR388W, hits give low values 0.998 | locus YDR502C, strain sam2, hits give low values 0.997 | locus YEL003W, strain gim4, hits give low values 1.01 | locus YEL037C, strain rad23, hits give low values 1.03 | locus YEL061C, strain CIN8 (second series), hits give low values 1.01 | locus YEL061C, strain CIN8, hits give low values 1 | locus YER015W, strain faa2, hits give low values 1 | locus YER016W, strain bim1, hits give low values 1.03 | locus YER110C, hits give low values 0.999 | locus YER111C, strain swi4, hits give low values 1.03 | locus YER155C, strain BEM2 (second series), hits give low values 0.865 | locus YER155C, strain BEM2, hits give low values 1 | locus YER167W, strain BCK2, hits give low values 1.01 | locus YFR010W, strain ubp6, hits give low values 0.992 | locus YGL078C, strain dbp3, hits give low values 1 | locus YGL086W, strain mad1, hits give low values 0.996 | locus YGL167C, strain pmr1, hits give low values 1.01 | locus YGL173C, strain kem1, hits give low values 0.991 | locus YGL227W, strain vid30, hits give low values 1.01 | locus YGL240W, strain doc1, hits give low values 0.958 | locus YGL248W, strain PDE1, hits give low values 1.01 | locus YGL253W, strain hxk2, hits give low values 1.01 | locus YGR078C, strain PAC10, hits give low values 1 | locus YGR135W, strain pre9, hits give low values 0.994 | locus YGR229C, strain SMI1, hits give low values 1.02 | locus YGR252W, strain gcn5, hits give low values 0.96 | locus YHR013C, strain ard1, hits give low values 0.96 | locus YHR027C, strain rpn1, hits give low values 1.01 | locus YHR030C, strain SLT2, hits give low values 1.01 | locus YHR079C, strain IRE1 (second series), hits give low values 0.999 | locus YHR079C, strain IRE1, hits give low values 1.07 | locus YHR094C, strain hxt1, hits give low values 0.998 | locus YHR129C, strain ARP1, hits give low values 1 | locus YHR142W, strain chs7, hits give low values 1.03 | locus YHR200W, strain rpn10, hits give low values 0.997 | locus YIL066C, strain RNR3, hits give low values 1.02 | locus YIL073C, strain SPO22, hits give low values 1.01 | locus YIL125W, strain kgd1, hits give low values 1 | locus YIR030C, strain dcg1, hits give low values 0.997 | locus YJL092W, strain hpr5, hits give low values 1.01 | locus YJL095W, strain BCK1 (second series), hits give low values 1.01 | locus YJL095W, strain BCK1, hits give low values 1 and 1.05 | locus YJL115W, strain asf1, hits give low values 1.04 | locus YJL129C, strain trk1, hits give low values 1.01 | locus YJL134W, strain LCB3, hits give low values 1.01 | locus YJL154C, strain vps35, hits give low values 1.02 | locus YJL164C, strain tpk1, hits give low values 1 | locus YJL166W, strain qcr8, hits give low values 0.992 | locus YJL168C, strain set2, hits give low values 1 | locus YJL187C, strain SWE1 (second series), hits give low values 1 | locus YJR043C, strain POL32, hits give low values 0.996 | locus YJR066W, strain TOR1, hits give low values 0.992 | locus YJR075W, strain HOC1, hits give low values 1.01 | locus YKL009W, strain mrt4, hits give low values 0.997 | locus YKL068W, hits give low values 0.996 | locus YKL085W, strain MDH1 (second series), hits give low values 0.995 | locus YKL085W, strain MDH1, hits give low values 0.995 | locus YKL160W, strain elf1, hits give low values 1.04 | locus YKL190W, strain CNB1, hits give low values 1.01 | locus YKR001C, strain vps1, hits give low values 0.999 | locus YKR026C, strain gcn3, hits give low values 1.03 | locus YKR091W, strain srl3, hits give low values 1.02 | locus YLL001W, strain dnm1, hits give low values 1.01 | locus YLL026W, hits give low values 1.02 | locus YLL041C, strain sdh2, hits give low values 1.03 | locus YLR027C, strain aat2, hits give low values 1.01 | locus YLR039C, strain RIC1, hits give low values 1.01 | locus YLR058C, strain SHM2, hits give low values 1.01 | locus YLR102C, strain apc9, hits give low values 0.993 | locus YLR113W, strain HOG1, hits give low values 1.06 | locus YLR221C, strain rsa3, hits give low values 0.987 | locus YLR258W, strain gsy2, hits give low values 1.03 | locus YLR262C, strain YPT6 (second series), hits give low values 1.02 | locus YLR262C, strain YPT6, hits give low values 1.06 | locus YLR268W, strain sec22, hits give low values 0.993 | locus YLR320W, strain mms22, hits give low values 0.939 | locus YLR330W, strain CHS5, hits give low values 1.01 | locus YLR342W, strain FKS1 (second series), hits give low values 0.984 | locus YLR342W, strain FKS1, hits give low values 1.01 | locus YLR357W, strain rsc2, hits give low values 1.06 | locus YLR370C, strain arc18, hits give low values 1.02 | locus YLR371W, strain rom2, hits give low values 1 | locus YLR384C, strain iki3, hits give low values 1.01 | locus YLR418C, strain cdc73, hits give low values 0.98 | locus YML016C, strain PPZ1, hits give low values 1 | locus YML032C, strain rad52, hits give low values 0.99 | locus YML120C, strain ndi1, hits give low values 1.02 | locus YML124C, strain tub3, hits give low values 1.01 | locus YMR058W, strain fet3, hits give low values 0.93 | locus YMR078C, strain ctf18, hits give low values 1 | locus YMR125W, strain sto1, hits give low values 1.05 | locus YMR129W, hits give low values 1.02 | locus YMR205C, strain PFK2, hits give low values 0.983 | locus YMR223W, strain ubp8, hits give low values 1 | locus YMR231W, strain pep5, hits give low values 1.01 | locus YMR307W, strain GAS1, hits give low values 1.01 | locus YNL067W, strain RPL9B, hits give low values 1 | locus YNL071W, strain lat1, hits give low values 1.03 | locus YNL128W, strain TEP1, hits give low values 1.02 | locus YNL153C, strain GIM3, hits give low values 0.987 | locus YNL183C, strain NPR1, hits give low values 1 | locus YNL209W, strain ssb2, hits give low values 1.01 | locus YNL233W, strain BNI4, hits give low values 1 | locus YNL248C, strain rpa49, hits give low values 1.03 | locus YNL250W, strain rad50, hits give low values 0.997 | locus YNL271C, strain bni1, hits give low values 1.03 | locus YNL298W, strain CLA4, hits give low values 1.01 | locus YNL307C, strain MCK1, hits give low values 0.997 | locus YNL322C, strain KRE1 (second series), hits give low values 1.05 | locus YNR049C, strain mso1, hits give low values 1.01 | locus YNR052C, strain pop2, hits give low values 1 | locus YOL006C, strain TOP1, hits give low values 1.04 | locus YOL012C, strain htz1 1.13 | locus YOL147C, strain pex11, hits give low values 0.996 | locus YOR001W, strain rrp6, hits give low values 0.995 | locus YOR061W, strain CKA2, hits give low values 1.01 | locus YOR069W, strain VPS5, hits give low values 1 | locus YOR070C, strain gyp1, hits give low values 1.02 | locus YOR080W, strain dia2, hits give low values 1.01 | locus YOR083W, strain WHI5, hits give low values 0.986 | locus YOR106W, strain vam3, hits give low values 1.05 | locus YOR136W, strain idh2, hits give low values 0.995 | locus YOR144C, strain elg1, hits give low values 0.99 | locus YOR184W, strain ser1, hits give low values 0.992 | locus YOR231W, strain MKK1, hits give low values 1.05 | locus YOR265W, strain rbl2, hits give low values 1 | locus YOR270C, strain vph1, hits give low values 1.05 | locus YOR290C, strain snf2, hits give low values 1.02 | locus YOR316C, strain cot1, hits give low values 0.997 | locus YPL051W, strain arl3, hits give low values 1.01 | locus YPL078C, strain atp4, hits give low values 1.03 | locus YPL106C, strain sse1, hits give low values 1.05 | locus YPL240C, strain hsp82, hits give low values 1.02 | locus YPL241C, strain CIN2, hits give low values 1.01 | locus YPL256C, strain CLN2, hits give low values 1.01 | locus YPR119W, strain clb2, hits give low values 1 | locus YPR141C, strain kar3, hits give low values 1.01 | locus YPR163C, strain tif3, hits give low values 1.01 | locus YPR167C, strain met16, hits give low values 1 | strain wtn01, hits give low values 1
active: locus YDR392W, strain spt3, hits give low values 0.737
